Results filed as inconclusive are left out. A call without a number means that no potency is given here. Calls of active or inactive are those of the source. Calls follow the shape of the dose curve; as a rule, active = well fitted inhibition curve with a large enough effect; inconclusive = small, poorly fitted or top-dose-only effect, or effect the other way; inactive = no such curve, though single readings can be large or run the other way.
Potency is read from the fitted curve at half-maximal effect.

The nature of this assay: Concentration response confirmation VP16 counterscreen for inhibitors of ROR gamma transcriptional activity. Also: nearly all actives have a fitted effect of over 70% in size. Particulars: Drosophila S2 Gal4-VP16 UAS-luciferase, luminescence, 20 h; series mostly up to 46.1 µM. The essentials:
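Drosophila Schneider cells stably carrying Gal4-VP16 under metallothionein promoter plus UAS-Photinus luciferase. Compound preincubated 1 hr, then 700 uM copper sulfate induction for 20 hr at ambient temperature; luminescence read.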
As for `Cc1c(OC(C)C(=O)NCc2cccnc2)ccc2c3c(c(=O)oc12)CCCC3` (stereo not given), the Potency entry was “inactive”.
Regarding `COc1ccc(CNS(=O)(=O)c2ccc3c(c2)CCN3C(=O)C2CC2)cc1`, the Potency result is “inactive”.
In the case of `Cc1cc(NCc2ccccn2)n2ncc(-c3ccc(Cl)cc3)c2n1`, the Potency is 0.996 µM (active).
Regarding `CCOc1ccc(OCc2cccc(C(=O)O)c2)cc1`, the Potency is 8.88 µM (active).
Take `COc1cccc(CNS(=O)(=O)c2ccc3c(c2)CCN3C(=O)C2CC2)c1`: the Potency entry was “inactive”.
The entry for `COc1cc(OC)c(C2=NOC(C(=O)NCc3cccnc3)C2)cc1Cl` (stereo not given) is “inactive”; for `Cc1ccc(-c2n[nH]c(=S)n2/N=C/C=C\c2ccccc2[N+](=O)[O-])cc1` it is “inactive”; for `CCOC(=O)C(C(=O)OCC)C(C(=O)OCC)N1CCOCC1` (stereo not given) it is 3.53 µM (active).
On to `CCOC(=O)[C@@H]1[C@H]2COc3ccccc3[C@@H]2N2C(=O)N(c3ccc(OC)cc3)C(=O)[C@@]12C`, for which the Potency result is “inactive”.
On to `COc1ccc(C(=O)Nc2nc3cc4c(cc3s2)OCCO4)c(OC)c1`, for which the Potency is 0.223 µM (active).
In the case of `CC(C)(C)c1ccc(-c2noc(CCC(=O)Nc3cccnc3)n2)cc1`, the Potency is 1.99 µM (active).
Consider `CC(=O)c1cccc(N(CC(=O)Nc2ccccc2C(=O)N2CCCC2)S(C)(=O)=O)c1`, for which the Potency result is “inactive”.
With `O=C(/C=C/c1c(F)cccc1Cl)N1CCc2ccccc2C1`, the Potency result is “inactive”.
For the compound `O=C(CN1CCCCCC1)Nc1ccc(S(=O)(=O)N2CCOCC2)cc1`, the Potency result was “inactive”.
Consider `COc1ccc(-c2nc(CS(=O)(=O)CC(=O)NCCc3ccc(C)cc3)c(C)o2)cc1`, for which the Potency result is “inactive”.
Turning to `O=C1c2ccccc2C(=O)c2c1ccc1c(=O)n(C3CCCCC3)[nH]c21`, the Potency result was “inactive”.
`COc1ccc(-n2ncc(Cl)c(Cl)c2=O)cc1`: the Potency is 19.9 µM (active).
Take `CCN1CCN(CCC(=O)Nc2ccccc2)CC1`: the Potency result is “inactive”.
Take `Cc1nn(-c2cc(C)c3ccccc3n2)c2c1C1C(C2)C1(C)C` (stereo not given): the Potency is 22.3 µM (active).
As to `COc1ccc(CNC(=O)COC(=O)C2CC3C=CC2C3)cc1` (stereo not given), the Potency entry is “inactive”.
Take `O=C(COc1ccccc1)NNc1nc2c(F)cccc2s1`: the Potency result was “inactive”.
Regarding `CCN1C(=O)/C(=C/c2ccc(N3CCCC3)cc2)NC1=S`, the Potency is 9.96 µM (active).
Regarding `Cc1ccc(NC(=S)NCCN(C2CCCCC2)C2CCCC2)cc1C`, the Potency is 22.3 µM (active).
As for `CCCCCCn1ccc(=N)cc1`, the Potency is 11.2 µM (active).
Take `O=C(NC(=S)Nc1nc(-c2ccccc2)cs1)c1cccnc1`: the Potency result is “inactive”.
For the compound `Cc1cccc(NC(=O)c2cc3ccccc3o2)c1`, the Potency is 25 µM (active).
The figure for `CC(C)(C)S(=O)(=O)c1cnc2c(-c3ccc(Cl)cc3)cnn2c1N` is 6.28 µM (active); for `COc1ccc2nc(N3C(=O)CNC3=S)sc2c1` it is 8.88 µM (active).
With `Cc1ccc(OCCCC(=O)Nc2nc3ccccc3[nH]2)cc1`, the Potency entry is “inactive”.
The figure for `CNc1cc(C(F)(F)F)nc(-c2ccccn2)n1` is 8.88 µM (active).
As for `CN(Cc1nc2ccccc2c(=O)[nH]1)Cc1nc2ccsc2c(=O)[nH]1`, the Potency is 4.99 µM (active).
`O=C(O)c1ccc(/C=N/n2cc(-c3ccccc3)[nH]c2=S)cc1`: the Potency entry is “inactive”.
Take `O=C(Cn1c(=O)oc2ccc(Cl)cc21)Nc1ccon1`: the Potency result was “inactive”.
The value for `COc1ccc(-c2c[n+]3c(n2-c2ccc(C)cc2)CCCCC3)cc1` was 3.53 µM (active); that for `S=c1[nH]nc(-c2cc(-c3ccccn3)nc3ccccc23)o1` was “inactive”.
